# About 83,000 compounds went through this panel and 20% of them were active in at least one assay; those are over-represented in the sample as a whole.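 The endpoint reported here, percent growth, reads 100 for growth as untreated, 0 for no net growth and -100 for all cells dead.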 The source made the active and inactive calls. Rule for the calls: active = growth percent below 10; inactive = the rest.
# System: CCRF-CEM leukemia
# Assay: NCI-60 one-dose screen, 48 h (100 = growth as untreated, 0 = no growth, -100 = all killed)
# Settings: 10 µM unless noted
row,Compound,growth
1,CC(C)(C)c1ccc2oc(=O)n(SC(Cl)(Cl)Cl)c2c1,83.5% (inactive)
2,COc1ccc2nc(-c3ccc(Cl)cc3)cc(-c3nnc(SC/C(=N/O)c4ccccc4)o3)c2c1,54.1% (inactive)
3,CCOC(=O)c1c(-c2ccc(O)cc2)c(C#N)c2c(C#N)c(N)nn2c1N,35.7% (inactive)
4,C=CCn1c(SCC(=O)Nc2ccc(C(=O)/C=C/c3cc(OC)c(OC)c(OC)c3)cc2)nnc1-c1ccc(Cl)cc1,6.62% (active)
5,CCOC(=O)c1ccc(Nc2ncnc3ccc(NC(=O)c4ccccc4)cc23)cc1,91.2% (inactive)
6,CCOC(=O)c1cnn(-c2nc(-c3ccc(F)cc3)c(C#N)c(N3CCOCC3)n2)c1N,92.8% (inactive)
7,CSc1nc(-c2ccc(F)cc2)c(C#N)c(N2CCOCC2)n1,81% (inactive)
8,c1ccc(Sc2ncccn2)nc1,104% (inactive)
9,COc1ccc(/C=C/C(=O)/C=C(/C=C/c2ccc(OC)c(OC)c2)OB(F)F)cc1OC,-12% (active)
10,Cc1cccc(NC(=O)c2sc3nc4c(cc3c2N)CN(Cc2ccccc2)CC4)c1C,13.9% (inactive)
11,Nc1c(C(=O)Nc2cccc3ccccc23)sc2nc3c(cc12)CCCCCC3,11.2% (inactive)
12,O=C1c2ccccc2C(=O)c2c1oc1c2c(=O)[nH]c2ccccc21,20.7% (inactive)
13,C=CCn1c(CN2CCN(c3cc4c(cc3F)c(=O)c(C(=O)O)cn4C3CC3)CC2)n[nH]c1=S,90.1% (inactive)
14,COc1cccc2c1-c1ccccc1C2=O,5.55% (active)
15,COc1ccc2cc(/C=C3\N=C(c4cc(OC)c(OC)c(OC)c4)OC3=O)c(OC)nc2c1,111% (inactive)
16,C=CCn1c(SCC(=O)Nc2ccc(C(=O)/C=C/c3cc(OC)c(OC)c(OC)c3)cc2)nnc1-c1ccccc1,57.1% (inactive)
17,O=C(CCCC(=O)Nc1ccc(-n2nnc3cc(Cl)c(Cl)cc32)cc1)Nc1ccc(-n2nnc3cc(Cl)c(Cl)cc32)cc1,77.6% (inactive)
18,COc1ccc(Nc2cc(NC(=O)CNc3cc(OC)c(Cl)c(OC)c3Cl)ncn2)cc1,89.3% (inactive)
19,COc1cc(NC(=O)Nc2cnc(Nc3ccc(N4CCOCC4)cc3)nc2Oc2ccc(C(F)(F)F)cc2)cc(OC)c1,89.4% (inactive)

row,Compound,growth
1,CCCCN(CCCC)CC(CN(CC)CC)OC(=O)Nc1ccccc1 (stereo unspecified),98.1% (inactive)
2,N#Cc1ccc(N2Cc3cc(Cl)ccc3OC3=C2C(=O)N(Cc2ccccc2)C3=O)cc1,-9.47% (active)
3,Nc1c(C(=O)Nc2cccc3ccccc23)sc2nc3c(cc12)CCCCC3,9.18% (active)
4,Cc1cc(C)cc(Nc2nccc(-c3c(-c4ccc(F)cc4)ncn3C3CCNCC3)n2)c1,-12.6% (active)
5,Nc1c(C(=O)Nc2cccc3ccccc23)sc2nc3c(cc12)COCC3,23.6% (inactive)
6,CC(C)Cc1cc(CNC(=O)C2[C@H]3CN(C(=O)c4ccccc4)C[C@@H]23)nn1-c1ccccc1 (stereo partly specified),89.7% (inactive)
7,O=C1c2ccccc2C(=O)c2c1oc1c2c(=O)[nH]c2ccc(Cl)cc21,29% (inactive)
8,C=C1C(=O)O[C@H]2[C@H]1CC/C(C=Nc1c(N)cc(F)cc1Br)=C\CC[C@@]1(C)O[C@@H]21,7.71% (active)
9,Nc1ccc2c(c1)C(=O)C(=O)c1c-2nc2ccccn12,13.6% (inactive)
10,C#C[C@@]1(O)[C@@H](CO)O[C@@H](n2cc(F)c3c(N)ncnc32)[C@@H]1O,13.3% (inactive)
11,C=C(C)[C@@H]1CCC=C2CC[C@]3(C)[C@H](CC[C@@H]4[C@@]5(C)CCCNC(C)(C)[C@@H]5CC[C@]43C)[C@H]21,40.1% (inactive)
12,COc1ccc(/C=C/C(=O)C(CC2CCC2)C(=O)/C=C/c2ccc(OC)c(OC)c2)cc1OC,8.4% (active)
13,CCOC(=O)C1=C(C)n2nc(CC#N)c(C#N)c2NC1c1ccc(CC)cc1 (stereo unspecified),101% (inactive)
14,CCCCc1ccc(N=Nc2ccc(OCC[N+](C)(C)C)cc2)cc1,62.4% (inactive)
15,CC(C)NS(=O)(=O)c1cccc(-c2ccc3c4c(n(CCCN(C)C)c(=O)c3c2)-c2ccccc2C4=O)c1,1.51% (active)
16,COc1ccc2[nH]c(=O)c(/C=C/C(=O)c3ccccc3OC)cc2c1,7.53% (active)
17,CCOC(=O)c1c(C)nc2c(c1N)/C(=C/c1cccs1)C(=O)N2Cc1ccccc1,29.8% (inactive)
18,C/C(=N/Nc1nc2ccccc2n1C)c1ccccn1,-6.15% (active)
19,CC(C)NS(=O)(=O)c1cccc(-c2ccc3c(=O)n(CCCN)c4c(c3c2)C(=O)c2ccccc2-4)c1,88.2% (inactive)

# System: MOLT-4 leukemia
# Assay: as above
# Settings: 10 µM unless noted
row,Compound,growth
1,CC(C)(C)c1ccc2oc(=O)n(SC(Cl)(Cl)Cl)c2c1,77.2% (inactive)
2,COc1ccc2nc(-c3ccc(Cl)cc3)cc(-c3nnc(SC/C(=N/O)c4ccccc4)o3)c2c1,52.5% (inactive)
3,CCOC(=O)c1c(-c2ccc(O)cc2)c(C#N)c2c(C#N)c(N)nn2c1N,23.7% (inactive)
4,C=CCn1c(SCC(=O)Nc2ccc(C(=O)/C=C/c3cc(OC)c(OC)c(OC)c3)cc2)nnc1-c1ccc(Cl)cc1,7.87% (active)
5,CCOC(=O)c1ccc(Nc2ncnc3ccc(NC(=O)c4ccccc4)cc23)cc1,63.8% (inactive)
6,CCOC(=O)c1cnn(-c2nc(-c3ccc(F)cc3)c(C#N)c(N3CCOCC3)n2)c1N,90.4% (inactive)
7,CSc1nc(-c2ccc(F)cc2)c(C#N)c(N2CCOCC2)n1,86.5% (inactive)
8,c1ccc(Sc2ncccn2)nc1,98.4% (inactive)
9,COc1ccc(/C=C/C(=O)/C=C(/C=C/c2ccc(OC)c(OC)c2)OB(F)F)cc1OC,1.45% (active)
10,Cc1cccc(NC(=O)c2sc3nc4c(cc3c2N)CN(Cc2ccccc2)CC4)c1C,22.5% (inactive)
11,Nc1c(C(=O)Nc2cccc3ccccc23)sc2nc3c(cc12)CCCCCC3,21% (inactive)
12,O=C1c2ccccc2C(=O)c2c1oc1c2c(=O)[nH]c2ccccc21,5.55% (active)
13,C=CCn1c(CN2CCN(c3cc4c(cc3F)c(=O)c(C(=O)O)cn4C3CC3)CC2)n[nH]c1=S,94.2% (inactive)
14,COc1cccc2c1-c1ccccc1C2=O,73.9% (inactive)
15,COc1ccc2cc(/C=C3\N=C(c4cc(OC)c(OC)c(OC)c4)OC3=O)c(OC)nc2c1,94.8% (inactive)
16,C=CCn1c(SCC(=O)Nc2ccc(C(=O)/C=C/c3cc(OC)c(OC)c(OC)c3)cc2)nnc1-c1ccccc1,76.9% (inactive)
17,O=C(CCCC(=O)Nc1ccc(-n2nnc3cc(Cl)c(Cl)cc32)cc1)Nc1ccc(-n2nnc3cc(Cl)c(Cl)cc32)cc1,91.1% (inactive)
18,COc1ccc(Nc2cc(NC(=O)CNc3cc(OC)c(Cl)c(OC)c3Cl)ncn2)cc1,52.2% (inactive)
19,COc1cc(NC(=O)Nc2cnc(Nc3ccc(N4CCOCC4)cc3)nc2Oc2ccc(C(F)(F)F)cc2)cc(OC)c1,90.5% (inactive)

row,Compound,growth
1,CCCCN(CCCC)CC(CN(CC)CC)OC(=O)Nc1ccccc1 (stereo unspecified),80.8% (inactive)
2,N#Cc1ccc(N2Cc3cc(Cl)ccc3OC3=C2C(=O)N(Cc2ccccc2)C3=O)cc1,-24.7% (active)
3,Nc1c(C(=O)Nc2cccc3ccccc23)sc2nc3c(cc12)CCCCC3,15.9% (inactive)
4,Cc1cc(C)cc(Nc2nccc(-c3c(-c4ccc(F)cc4)ncn3C3CCNCC3)n2)c1,-14.2% (active)
5,Nc1c(C(=O)Nc2cccc3ccccc23)sc2nc3c(cc12)COCC3,35% (inactive)
6,CC(C)Cc1cc(CNC(=O)C2[C@H]3CN(C(=O)c4ccccc4)C[C@@H]23)nn1-c1ccccc1 (stereo partly specified),80.6% (inactive)
7,O=C1c2ccccc2C(=O)c2c1oc1c2c(=O)[nH]c2ccc(Cl)cc21,18.4% (inactive)
8,C=C1C(=O)O[C@H]2[C@H]1CC/C(C=Nc1c(N)cc(F)cc1Br)=C\CC[C@@]1(C)O[C@@H]21,45.9% (inactive)
9,Nc1ccc2c(c1)C(=O)C(=O)c1c-2nc2ccccn12,-32.8% (active)
10,C#C[C@@]1(O)[C@@H](CO)O[C@@H](n2cc(F)c3c(N)ncnc32)[C@@H]1O,4.47% (active)
11,C=C(C)[C@@H]1CCC=C2CC[C@]3(C)[C@H](CC[C@@H]4[C@@]5(C)CCCNC(C)(C)[C@@H]5CC[C@]43C)[C@H]21,0.148% (active)
12,COc1ccc(/C=C/C(=O)C(CC2CCC2)C(=O)/C=C/c2ccc(OC)c(OC)c2)cc1OC,4.1% (active)
13,CCOC(=O)C1=C(C)n2nc(CC#N)c(C#N)c2NC1c1ccc(CC)cc1 (stereo unspecified),104% (inactive)
14,CCCCc1ccc(N=Nc2ccc(OCC[N+](C)(C)C)cc2)cc1,57.2% (inactive)
15,CC(C)NS(=O)(=O)c1cccc(-c2ccc3c4c(n(CCCN(C)C)c(=O)c3c2)-c2ccccc2C4=O)c1,68.2% (inactive)
16,COc1ccc2[nH]c(=O)c(/C=C/C(=O)c3ccccc3OC)cc2c1,10.9% (inactive)
17,CCOC(=O)c1c(C)nc2c(c1N)/C(=C/c1cccs1)C(=O)N2Cc1ccccc1,18.8% (inactive)
18,C/C(=N/Nc1nc2ccccc2n1C)c1ccccn1,1.82% (active)
19,CC(C)NS(=O)(=O)c1cccc(-c2ccc3c(=O)n(CCCN)c4c(c3c2)C(=O)c2ccccc2-4)c1,95.6% (inactive)

# — PubChem BioAssay (NCI)
